# Laboratory results: the supplement of paper PMC8387472
# Structures can show the parent of a compound that is named as a salt. ± gives the standard deviation of the averaged measurements.
# Tested on: mESC LDLR-Dup GFP reporter (SpCas9 MH-deletion repair)
# Test: fraction of GFP+ cells relative to DMSO control (fold change); higher = more MH-deletion repair to in-frame LDLR (or more editing)
# Settings: 2 µM; 7 days post-transfection
row,SMILES,fraction of GFP+ cells
1,Cc1nc(=O)c2cc(CN(C)c3ccc(C(=O)N[C@@H](CCC(=O)O)C(=O)O)s3)ccc2[nH]1 [Raltitrexed],2.3 ± 1
2,C=C1CC[C@H](O)C/C1=C/C=C1\CCC[C@]2(C)[C@@H]([C@H](C)/C=C/[C@H](C)C(C)C)CC[C@@H]12 [Vitamin D2],1.43 ± 0.26
3,CC1=CC(=O)c2ccccc2C1=O [Menadione],1.27 ± 0.36
4,Nc1nc(F)nc2c1ncn2[C@@H]1O[C@H](CO)[C@@H](O)[C@@H]1O [Fludarabine],0.867 ± 0.35
5,COc1cc(OCc2cccc(-c3ccccc3)c2C)cc(OC)c1CN1CCCC[C@H]1C(=O)O [pd-1/pd-l1 inhibitor 1],0.898 ± 0.35
6,O=C(NCCS(=O)(=O)c1ccc(C(F)(F)F)cn1)c1ccc(Cl)cc1,1.39 ± 0.63
7,O=c1ccc2cc3ccoc3cc2o1 [Psoralen],1.11 ± 0.41
8,CCc1ccc(/C=C2/SC(=S)NC2=O)cc1,0.853 ± 0.25
9,Cc1cc(Cl)ccc1OCCCC(=O)NO [Droxinostat],0.706 ± 0.06
10,COc1ccc(-c2nc(-c3cc(C(F)(F)F)cc(C(F)(F)F)c3)n(Cc3ccc(C(N)=O)cc3)c2-c2ccc(OC)cc2)cc1 [Apoptozole],1.14 ± 0.37
11,Nc1nc(Nc2ccc(S(N)(=O)=O)cc2)nn1C(=O)c1c(F)cccc1F,1 ± 0.15
12,CC(C)(Oc1ccc(C(=O)c2ccc(Cl)cc2)cc1)C(=O)O [Fenofibric acid],2.08 ± 0.55
13,COc1cc2c(Nc3ccc(NC(=O)c4ccccc4)cc3)ncnc2cc1OCCCN1CCOCC1,0.59 ± 0.2
14,Cn1cc(C(=O)Nc2ccc3c(c2)OCCO3)c2ccccc2c1=O,1.33 ± 0.53
15,O=c1c(O)c(-c2ccc(O)c(O)c2)oc2cc(O)ccc12 [Fisetin],1.39 ± 0.39
16,CC(=O)Nc1ccc(NC(=S)NC(=O)c2ccc(C(C)(C)C)cc2)cc1 [Tenovin-1],0.623 ± 0.14
17,Nc1ncnc2c1ncn2[C@@H]1O[C@H](CO)[C@@H](O)[C@@H]1O [Vidarabine],1.26 ± 0.36
18,Cc1cc([N+](=O)[O-])ccc1NS(=O)(=O)c1cc(Cl)ccc1Cl,1.64 ± 0.13
19,Oc1cccc(-c2nc(N3CCOCC3)c3oc4ncccc4c3n2)c1,0.542 ± 0.15
20,Cc1c(C)c2c(c(C)c1O)CCC(C)(COc1ccc(CC3SC(=O)NC3=O)cc1)O2 (centres undefined) [Troglitazone (CS-045)],1.34 ± 0.24

row,SMILES,fraction of GFP+ cells
1,CCOC(=O)Nc1ccc(NCc2ccc(F)cc2)nc1N [Flupirtine maleate],0.989 ± 0.52
2,CCN1C(=O)CNc2ncc(-c3ccc(-c4nc[nH]n4)nc3C)nc21,0.696 ± 0.12
3,Nc1nc(=O)c2nc(CNc3ccc(C(=O)N[C@@H](CCC(=O)O)C(=O)O)cc3)cnc2[nH]1 [Folic acid],1.24 ± 0.46
4,O=c1[nH]nc2c3c(cccc13)N=C(CN1Cc3ccccc3C1)N2,0.38 ± 0.041
5,Nc1[nH]cnc2ncnc1-2 [Adenine HCl],1.31 ± 0.32
6,Cc1ccc(C(=O)OCc2ccc([C@@H](CN)C(=O)Nc3ccc4cnccc4c3)cc2)c(C)c1,1.71 ± 0.5
7,CC(C)[C@H](CO)Nc1nc(Nc2cccc(Cl)c2)c2ncn(C(C)C)c2n1 [Purvalanol A],0.716 ± 0.095
8,O=[N+]([O-])c1ccc(Nc2ccccc2-c2ccccc2)c2nonc12,0.854 ± 0.23
9,Nc1ccc(O)c(C(=O)O)c1 [Mesalamine],0.933 ± 0.049
10,Cc1nc2c(O)cccc2c(=O)[nH]1,0.926 ± 0.11
11,CN(C)/N=N/c1[nH]cnc1C(N)=O [Dacarbazine],1.01 ± 0.49
12,N#Cc1c(Oc2ccc(F)c(NC(=O)Cc3cccc(C(F)(F)F)c3)c2)ccc2nc(NC(=O)C3CC3)sc12,0.727 ± 0.25
13,CCCC(CCC)C(=O)O [Divalproex Sodium],0.742 ± 0.1
14,COc1cc2c(cc1O)CC[C@@H]1[C@@H]2CC[C@]2(C)[C@@H](O)CC[C@@H]12 [2-Methoxyestradiol (2-MeOE2)],0.441 ± 0.088
15,C[C@]1(c2nc3c(C(N)=O)cccc3[nH]2)CCCN1 [Veliparib (ABT-888)],0.657 ± 0.19
16,Cc1cnc(-c2ccccc2C(C)C)nc1NCc1ccc(-n2ccnn2)cc1,0.373 ± 0.22
17,CN(C)c1ccc(-c2nc3ncc(Cl)c(N4CCN(CC(=O)Nc5nccs5)CC4)c3[nH]2)cc1,0.872 ± 0.39
18,Nc1nc(F)nc2c1ncn2[C@@H]1O[C@H](COP(=O)(O)O)[C@@H](O)[C@@H]1O [Fludarabine Phosphate],0.855 ± 0.23
19,COc1ccc(CC(=O)Nc2nc3c(s2)CCc2ccccc2-3)cc1OC,1.51 ± 0.37
